# Bioassay records: PubChem, National Center for Advancing Translational Sciences (NCATS)
# Only some compounds are listed: those with a hit (about 9.9% of all), similar ones and a draw of the others.
# IL-1B inflam inh – qHTS for Inhibitors of Inflammasome Signaling: IL-1-beta AlphaLISA Primary Screen; 360,000 compounds, 4.7% hits; THP-1 LPS/ATP IL-1B secretion, AlphaLISA, 16 h; active compounds read low; activity change, % at 57.5 µM; AID 743279, 2014; in the data active = activity change below about -50%; inconclusive = mostly about -30% to -49%; also: % is scaled to controls: 0 for no effect and ±100 for the full control effect
#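 Secreted IL-1B measured by AlphaLISA bead assay after 16 h compound exposure of THP-1 cells; compounds (final up to 57.5 uM) added 1 h before LPS (250 ng/mL) and ATP (1.25 mM) stimulation; lower signal means less secretion.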
# KB-V1 cytotox – qHTS assay for MDR1-selective chemotherapeutics: Primary screen using the drug-selected MDR subline cells KB-V1; KB-V1 MDR cells viability, CellTiter-Glo, 72 h; Potency, µM (top dose mostly 46.1 µM), most hits filed as cytotoxic; 400,000 compounds, 3.4% hits; AID 1347076, 2019; also: potency is read from the fitted curve at half-maximal effect; % is scaled to controls: 0 for no effect and ±100 for the full control effect; nearly all actives have a fitted effect of over 60% in size
#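 Cells of the MDR subline KB-V1 are plated, dosed with compound at multiple concentrations, and incubated 72 h at 37 degrees C; CellTiter-Glo is then added and luminescence read after 10 min.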
# KB-3-1 tox – qHTS assay for MDR1-selective chemotherapeutics: Primary screen using the parental adenocarcinoma cell KB-3-1. KB-3-1 viability, CellTiter-Glo ATP luminescence, 72 h. Potency, µM (highest dose often 46.1 µM), actives largely listed as cytotoxic. 400,000 compounds, 1.4% hits. AID 1347075, 2019; also: potency is read from the fitted curve at half-maximal effect; % is scaled to controls: 0 for no effect and ±100 for the full control effect; nearly all actives have a fitted effect of over 60% in size
#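 Cytotoxicity in the drug-sensitive parental line KB-3-1 was scored as loss of CellTiter-Glo luminescence following 72 h incubation with compound. Values come from curve fitting of normalized concentration-response data.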
# MCF10A rereplic – A quantitative high throughput screen for small molecules that induce DNA re-replication in MCF 10a normal breast cells; MCF 10A DNA re-replication, Hoechst nuclear intensity, 48 h; Potency, µM (highest dose often 46.1 µM), without a hit: top-dose activity, positive = re-replication, usual class: activators; 350,000 compounds, 2.9% hits; AID 624296, 2012; also: potency is read from the fitted curve at half-maximal effect; % of control where 0% means no effect; nearly all actives have a fitted effect of over 50% in size
# SW480 rereplic – A quantitative high throughput screen for small molecules that induce DNA re-replication in SW480 colon adenocarcinoma cells | SW480 DNA re-replication, Hoechst DNA content imaging, 48 h | Potency, µM (top dose mostly 46.1 µM), for the others: at the highest dose re-replication activation, usual class: activators | 340,000 compounds, 1.8% hits | AID 624297, 2012; also: potency is read from the fitted curve at half-maximal effect; % of control where 0% means no effect; nearly all actives have a fitted effect of over 55% in size
#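 Per well, 250 cells were exposed to pinned compound for 48 hr. Nuclear DNA was visualised with Hoechst (40 min, 37 C) and total object intensity recorded by fluorescence scanning.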
# Active calls of the source: *; i = inactive; ? = inconclusive; . = no result shown; [ ] = remark or other dose. Unless noted, calls follow the shape of the dose curve; as a rule, active = well fitted curve in the direction sought with a large enough effect; inconclusive = small, poorly fitted or top-dose-only effect, or another doubt; inactive = no such curve, though single readings can be large; an effect the other way counts as inactive or inconclusive.
SMILES,IL-1B inflam inh,KB-V1 cytotox,KB-3-1 tox,MCF10A rereplic,SW480 rereplic
CCCOc1ccc(CNC(=O)CN2C(=O)c3cccnc3Oc3ccc(C)cc32)cc1,.,i,i,.,.
Cc1ccccc1S(=O)(=O)N1[C@@H](c2ccc(Cl)cc2)C(C(=O)O)=CC[C@H]1c1ccc(Cl)cc1,30,i,i,16µM*,2%
COCc1c(C(=O)OC)nnn1-c1ccc(C(F)(F)F)cc1[N+](=O)[O-],-72*,i,i,0%,-1%
CN(C)S(=O)(=O)Oc1ccc(Cl)cc1C(=O)Nc1ccc(F)cc1F,2,i,i,0%,-9%
O=C(CSc1nnc(-c2ccccc2F)o1)N1CCNC1=O,?,i,i,0%,15%
CC(C)CC[n+]1ccccc1/C=C/c1ccc(N(C)C)cc1,-95*,i,1.5µM*,22%,4.6µM*
O=C(c1cn[nH]c1)N1CCc2c([nH]c3ccccc23)C1c1c(F)cccc1Cl (centres undefined),-53*,i,i,?,-58%
CCOC(=O)c1ccc(NC(=S)N(CCCN(CC)CC)Cc2ccco2)cc1,-55*,i,i,?,-2%
COc1ccccc1-c1nnc(Sc2nc([N+](=O)[O-])nn2C)o1,-100*,?,?,9.2µM*,?
Cc1ccccc1C(=O)NNC(=O)C1CC(=O)N(c2ccc3c(c2)OCCO3)C1 (centres undefined),14,i,i,0%,-6%
Cc1ccsc1/C=C/c1ccc2ccccc2n1,-20,?,?,?,-2%
COc1ccc(C(CNC(=O)c2cccc(S(=O)(=O)NCc3ccccc3)c2)N2CCOCC2)cc1 (centres undefined),-16,18µM*,i,-4%,-1%
COc1cc2c(cc1NC(=O)c1cccc([N+](=O)[O-])c1C)oc1ccccc12,-55*,i,?,?,?
Cc1ncccc1C(=O)N1CCCC(CNC(=O)C2(c3ccc(Cl)cc3)CC2)C1 (centres undefined),16,i,i,2%,-28%
CCOC(=O)c1nc(C)nc(Sc2n[nH]c(-c3cc(C(F)(F)F)cc(C(F)(F)F)c3)n2)c1C,-2,i,i,16µM*,-20%
Cc1ccc(OCc2nnc(-c3ccc(Cl)cc3)o2)cc1,51,i,i,3%,-6%
N/C(=N\N=C\c1ccc(Cl)cc1)N/N=C/c1ccc(Cl)cc1,.,.,.,?,0%
CCCCSC1=N/C(=C/c2ccsc2)C(=O)N1c1ccccc1,-2,16µM*,i,?,2%
COc1cc(-c2nc3cnccn3c2Nc2ccc(C)cc2)ccc1O,65,?,i,9%,-1%
CNS(=O)(=O)c1cn(CC(=O)N2CCN(c3cccc(Cl)c3)CC2)cc1S(=O)(=O)NC,.,i,i,.,.
Cc1ccc(-c2n[nH]c(=S)n2C)cc1,-5,16µM*,?,-2%,-7%
O=C(COC(=O)c1ccccc1C(F)(F)F)NC(=O)NCc1ccco1,12,?,i,2%,-1%
NC(=O)C1CCCN(CC(O)COCc2ccc(Cl)cc2)C1 (centres undefined),20,i,i,-3%,-35%
CCC(C)Sc1cccc(-c2nc3cc(C)ccn3c2NCc2ccccc2)c1 (centres undefined),-73*,i,i,?,?
Cc1ccc(-n2c3nc(=O)[nH]c(=O)c-3cc3c(C)nn(-c4ccccc4)c32)cc1Cl,.,i,?,.,.
